Source: PubChem BioAssay AID1159580 (chemical genetic matrix, 2015)
Several values for one entry are separate records, joined by “and”; a condition that tells them apart may be missing. Identical values can stand only once. Out of some 5,500 compounds screened, about 2,000 (36%) were called active. Another 18% or so got no clear call; they are omitted. No stated cut-off is given here; in the data, active means normalized growth mostly below about 0.91 (no sharp cut-off); inconclusive means no clear call, values can overlap the other calls; inactive means mostly above about 0.92. Some of the results follow. Some structures have more than one record in an assay (separate samples or runs), and their calls can disagree.

Experiment: chemical genetic growth profiling, strain panel (AID 1159580);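 further: tested at 20 µM; growth read once vehicle control cultures reached saturation at 30 °C; 1 = growth at the plate median or of vehicle wells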
Conditions: growth OD

Measured: normalized growth

O=C(CCCN1CCC(O)(c2ccc(Cl)cc2)CC1)c1ccc(F)cc1
0.826 (active) and 0.893 (inactive): S. cerevisiae deletion strains, locus YNL153C, strain GIM3, stronger effect = lower value
inactive: S. cerevisiae deletion strains, locus YNL183C, strain NPR1, stronger effect = lower value 0.971 | S. cerevisiae deletion strains, locus YNL197C, strain WHI3, stronger effect = lower value 0.997 | S. cerevisiae deletion strains, locus YNL209W, strain ssb2, stronger effect = lower value 0.933 | S. cerevisiae deletion strains, locus YNL224C, strain SQS1, stronger effect = lower value 1.04 | S. cerevisiae deletion strains, locus YNL250W, strain rad50, stronger effect = lower value 1 | S. cerevisiae deletion strains, locus YNL271C, strain bni1, stronger effect = lower value 1 | S. cerevisiae deletion strains, locus YNL298W, strain CLA4, stronger effect = lower value 1.02 | S. cerevisiae deletion strains, locus YNR049C, strain mso1, stronger effect = lower value 1.04 | S. cerevisiae deletion strains, locus YOL012C, strain htz1 1.18 | S. cerevisiae deletion strains, locus YOL147C, strain pex11, stronger effect = lower value 0.941 | S. cerevisiae deletion strains, locus YOR061W, strain CKA2, stronger effect = lower value 0.942 | S. cerevisiae deletion strains, locus YOR069W, strain VPS5, stronger effect = lower value 0.963 | S. cerevisiae deletion strains, locus YOR080W, strain dia2, stronger effect = lower value 0.969 | S. cerevisiae deletion strains, locus YOR083W, strain WHI5 (second series), stronger effect = lower value 0.977 | S. cerevisiae deletion strains, locus YOR083W, strain WHI5, stronger effect = lower value 0.944 | S. cerevisiae deletion strains, locus YOR106W, strain vam3, stronger effect = lower value 0.935 | S. cerevisiae deletion strains, locus YOR136W, strain idh2, stronger effect = lower value 0.98 | S. cerevisiae deletion strains, locus YOR144C, strain elg1, stronger effect = lower value 1 | S. cerevisiae deletion strains, locus YOR231W, strain MKK1, stronger effect = lower value 0.991 | S. cerevisiae deletion strains, locus YOR265W, strain rbl2, stronger effect = lower value 0.974 | S. cerevisiae deletion strains, locus YOR316C, strain cot1, stronger effect = lower value 1.02 | S. cerevisiae deletion strains, locus YPL078C, strain atp4, stronger effect = lower value 0.914 | S. cerevisiae deletion strains, locus YPL240C, strain hsp82, stronger effect = lower value 1 | S. cerevisiae deletion strains, locus YPL256C, strain CLN2, stronger effect = lower value 0.99 | S. cerevisiae deletion strains, locus YPR119W, strain clb2, stronger effect = lower value 1.04 | S. cerevisiae deletion strains, locus YPR141C, strain kar3, stronger effect = lower value 1.04 | S. cerevisiae deletion strains, locus YPR167C, strain met16, stronger effect = lower value 0.942
active: S. cerevisiae deletion strains, locus YNL071W, strain lat1, stronger effect = lower value 0.552 | S. cerevisiae deletion strains, locus YNL175C, strain NOP13, stronger effect = lower value 0.664 | S. cerevisiae deletion strains, locus YNL233W, strain BNI4, stronger effect = lower value 0.751 | S. cerevisiae deletion strains, locus YNL248C, strain rpa49, stronger effect = lower value 0.818 | S. cerevisiae deletion strains, locus YNL307C, strain MCK1, stronger effect = lower value 0.815 | S. cerevisiae deletion strains, locus YNL322C, strain KRE1 (second series), stronger effect = lower value 1.11 [resistant] | S. cerevisiae deletion strains, locus YNL322C, strain KRE1, stronger effect = lower value 0.884 | S. cerevisiae deletion strains, locus YNR052C, strain pop2, stronger effect = lower value 0.737 | S. cerevisiae deletion strains, locus YOR001W, strain rrp6, stronger effect = lower value 0.871 | S. cerevisiae deletion strains, locus YOR070C, strain gyp1, stronger effect = lower value 0.29 | S. cerevisiae deletion strains, locus YOR184W, strain ser1, stronger effect = lower value 0.847 | S. cerevisiae deletion strains, locus YOR270C, strain vph1, stronger effect = lower value 0.381 | S. cerevisiae deletion strains, locus YOR290C, strain snf2, stronger effect = lower value 0.843 | S. cerevisiae deletion strains, locus YPL051W, strain arl3, stronger effect = lower value 0.789 | S. cerevisiae deletion strains, locus YPL106C, strain sse1, stronger effect = lower value 1.17 [resistant] | S. cerevisiae deletion strains, locus YPR163C, strain tif3, stronger effect = lower value 0.575 | S. cerevisiae deletion strains, strain wtn01, stronger effect = lower value 0.776 | S. cerevisiae strains, strain wild type, stronger effect = lower value 0.833
0.89 (active) and 0.969 (inactive): S. cerevisiae deletion strains, locus YPL241C, strain CIN2, stronger effect = lower value
